Results reported in PubChem BioAssay (NCATS).
Results filed as inconclusive are left out. A call without a number means that no potency is given here. The source made the active and inactive calls. Calls come from the whole dose curve; as a rule, active = well fitted inhibition curve with a large enough effect; inconclusive = small, poorly fitted or top-dose-only effect; inactive = flat fitted curve, though single readings scatter. Non-standard residues stand in square brackets, D forms with d. Residues, ends and D or L forms follow the SMILES beside them. Orn = NCCC[C@H](N)C(=O)O

Target: Voltage-gated inwardly rectifying potassium channel KCNH2 (Homo sapiens) (UniProt Q12809)
Assay: qHTS Assay for Small Molecule Inhibitors of the Human hERG Channel Activity (AID 588834);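 note: lower thallium flux fluorescence means stronger hERG block; nearly all actives have a fitted effect of over 50% in size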
Method in brief: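 U2OS cells BacMam-transduced with hERG, 2000 cells/well, compound ~10 min at 37 °C before stimulation buffer. FluxOR thallium flux fluorescence read kinetically on FDSS; decrease indicates block; AC50 from Hill fits.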
Potency is the fitted concentration of half-maximal effect.

Voltage-gated inwardly rectifying potassium channel KCNH2 (Homo sapiens), sequence (Q12809 whole entry, looked up): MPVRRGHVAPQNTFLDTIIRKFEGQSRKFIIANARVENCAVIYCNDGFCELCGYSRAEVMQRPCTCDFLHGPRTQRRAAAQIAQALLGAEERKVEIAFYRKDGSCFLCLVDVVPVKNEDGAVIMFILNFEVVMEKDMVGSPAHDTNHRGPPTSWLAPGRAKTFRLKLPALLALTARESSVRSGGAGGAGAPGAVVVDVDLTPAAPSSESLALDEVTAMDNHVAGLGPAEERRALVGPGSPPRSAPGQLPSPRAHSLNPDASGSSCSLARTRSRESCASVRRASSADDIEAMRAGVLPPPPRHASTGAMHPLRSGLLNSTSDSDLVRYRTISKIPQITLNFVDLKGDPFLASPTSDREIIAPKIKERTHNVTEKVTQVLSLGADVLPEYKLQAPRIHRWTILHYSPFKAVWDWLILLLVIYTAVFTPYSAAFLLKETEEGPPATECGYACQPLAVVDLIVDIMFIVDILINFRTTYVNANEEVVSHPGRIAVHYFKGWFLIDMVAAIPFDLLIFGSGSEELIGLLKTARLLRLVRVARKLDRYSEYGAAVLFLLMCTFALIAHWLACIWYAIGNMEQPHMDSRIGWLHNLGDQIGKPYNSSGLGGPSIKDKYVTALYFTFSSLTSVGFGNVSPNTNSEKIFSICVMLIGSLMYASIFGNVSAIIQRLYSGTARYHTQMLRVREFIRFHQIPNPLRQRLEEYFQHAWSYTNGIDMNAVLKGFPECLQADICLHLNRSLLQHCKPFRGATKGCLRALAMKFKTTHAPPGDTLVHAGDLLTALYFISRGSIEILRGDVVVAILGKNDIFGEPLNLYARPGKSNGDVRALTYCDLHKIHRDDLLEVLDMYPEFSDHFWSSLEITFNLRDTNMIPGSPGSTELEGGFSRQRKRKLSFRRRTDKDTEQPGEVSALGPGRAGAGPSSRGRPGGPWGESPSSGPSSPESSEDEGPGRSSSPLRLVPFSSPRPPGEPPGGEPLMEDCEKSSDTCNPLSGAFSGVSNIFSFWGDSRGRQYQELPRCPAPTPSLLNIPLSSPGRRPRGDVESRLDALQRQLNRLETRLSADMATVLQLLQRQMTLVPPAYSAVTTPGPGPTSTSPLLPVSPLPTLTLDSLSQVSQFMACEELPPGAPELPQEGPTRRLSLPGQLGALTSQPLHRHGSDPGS

For `O=C(O)C1CCCN1` (configuration not stated), the Potency was “inactive”.
With `CC(=O)N(CC(C)C(=O)O)c1c(I)cc(I)c(N)c1I` (configuration not stated) the Potency was “inactive”.
For `C=C(NC(=O)C(=C)NC(=O)c1csc(C2=N[C@@H]3c4csc(n4)[C@H]4NC(=O)c5csc(n5)[C@H]([C@](C)(O)[C@@H](C)O)NC(=O)[C@H]5CSC(=N5)C(=CC)NC(=O)C([C@@H](C)O)NC(=O)c5csc(n5)[C@]3(CC2)NC(=O)[C@H](C)NC(=O)C(=C)NC(=O)[C@H](C)NC(=O)C([C@@H](C)CC)NC2C=Cc3c([C@H](C)O)cc(nc3C2O)C(=O)O[C@@H]4C)n1)C(N)=O` (some centres not stated), the Potency was “inactive”.
For `CC[C@H]1OC(=O)C[C@@H](O)[C@H](C)[C@@H](O[C@@H]2O[C@H](C)[C@@H](O)[C@H](N(C)C)[C@H]2O)[C@@H](CCN2C[C@H](C)C[C@H](C)C2)C[C@@H](C)C(=O)/C=C/C(C)=C/[C@@H]1CO[C@@H]1O[C@H](C)[C@@H](O)[C@@H](OC)[C@H]1OC`, the Potency was “inactive”.
With `CN=C(NC#N)Nc1ccc(C2=NNC(=O)C[C@@H]2C)cc1` the Potency was “inactive”.
In the case of `CCCCCCC(O)C/C=C/CCCCCCCC(=O)O` (configuration not stated), the Potency is reported as “inactive”.
`CN1CCC(CN2c3ccccc3Sc3ccccc32)C1` (configuration not stated) was tested, and the Potency was 12.6 µM (active).
With `CC1(C)S[C@@H]2[C@H](NC(=O)Cc3ccccc3)C(=O)N2[C@H]1C(=O)O` the Potency was “inactive”.
In the case of `CNc1cc(OC)c(C(=O)N[C@H]2CCN(Cc3ccccc3)[C@H]2C)cc1Cl`, the Potency is reported as 12.6 µM (active).
For `CC(C)NCC1CCc2cc(CO)c([N+](=O)[O-])cc2N1` (configuration not stated), the Potency was “inactive”.
In the case of `CC[C@@H](C(=O)O)[C@@H]1O[C@@H]([C@@H](C)[C@H](O)[C@H](C)C(=O)[C@H](CC)[C@H]2O[C@]3(C=C[C@@H](O)[C@]4(CC[C@@](C)([C@H]5CC[C@](O)(CC)[C@H](C)O5)O4)O3)[C@H](C)C[C@@H]2C)[C@@H](C)C[C@@H]1C`, the Potency is reported as “inactive”.
With `NCc1ccccc1CC(=O)N[C@@H]1C(=O)N2C(C(=O)O)=C(CSc3nnnn3CC(=O)O)CS[C@H]12` the Potency was “inactive”.
With `C=C1CC[C@@H]2[C@](C)(CO)[C@H](O)CC[C@@]2(C)[C@@H]1C/C=C1/C(=O)OC[C@H]1O` the Potency was “inactive”.
For `CCC(=O)OCC(=O)[C@@]1(OC(=O)CC)[C@H](C)C[C@H]2[C@H]3[C@H]([C@@H](O)C[C@@]21C)[C@@]1(C)C=CC(=O)C=C1C[C@H]3Cl`, the Potency was “inactive”.
In the case of `CCC(=O)O[C@@H]1CC(=O)O[C@H](C)C/C=C/C=C/[C@H](O)[C@H](C)C[C@H](CC=O)[C@H](O[C@@H]2O[C@H](C)[C@@H](O[C@H]3C[C@@](C)(O)[C@@H](OC(=O)CC)[C@H](C)O3)[C@H](N(C)C)[C@H]2O)[C@H]1OC`, the Potency is reported as “inactive”.
For `COc1ccc(C[C@H](N)C(=O)N[C@H]2[C@@H](O)[C@H](n3cnc4c(N(C)C)ncnc43)O[C@@H]2CO)cc1`, the Potency was “inactive”.
In the case of `CC(C)C[C@@H]1NC(=O)[C@H](CCCN)NC(=O)[C@H](C(C)C)NC(=O)[C@@H]2CCCN2C(=O)[C@@H](Cc2ccccc2)NC(=O)[C@H](CC(C)C)NC(=O)[C@H](CCCN)NC(=O)[C@H](C(C)C)NC(=O)[C@@H]2CCCN2C(=O)[C@@H](Cc2ccccc2)NC1=O` (cyclo(V[Orn]L[dF]PV[Orn]L[dF]P)), the Potency is reported as “inactive”.
`C[C@@H]1[C@H](O)[C@@H](C)/C=C/C=C\C=C\C=C\C=C\C=C\C=C\[C@H](O[C@@H]2O[C@H](C)[C@@H](O)[C@H](N)[C@@H]2O)C[C@@H]2O[C@](O)(C[C@@H](O)C[C@@H](O)[C@H](O)CC[C@@H](O)C[C@@H](O)CC(=O)O[C@H]1C)C[C@H](O)[C@H]2C(=O)O` (stereo in doubt) was tested, and the Potency was “inactive”.
With `CCC1OC(=O)C[C@@H](O)[C@H](C)[C@@H](O[C@@H]2O[C@H](C)C[C@H](N(C)C)[C@H]2O)[C@@H](CC=O)C[C@@H](C)C(=O)/C=C/[C@]2(C)OC2C1C` (some centres not stated) the Potency was “inactive”.
In the case of `CC(C)C(=O)OCC(=O)[C@@]12O[C@H](C3CCCCC3)O[C@@H]1C[C@H]1[C@@H]3CCC4=CC(=O)C=C[C@]4(C)[C@H]3[C@@H](O)C[C@@]12C`, the Potency is reported as 3.98 µM (active).
With `CO[C@H]1C=CO[C@@]2(C)Oc3c(C)c(O)c4c(O)c(c5c(c4c3C2=O)=NC2(CCN(CC(C)C)CC2)N=5)NC(=O)/C(C)=C\C=C/[C@H](C)[C@H](O)[C@@H](C)[C@@H](O)[C@@H](C)[C@H](OC(C)=O)[C@@H]1C` the Potency was “inactive”.
In the case of `CO[C@@H]1[C@@H](O[C@@H]2O[C@H](C)[C@@H](O[C@H]3C[C@@](C)(O)[C@@H](OC(=O)CC(C)C)[C@H](C)O3)[C@H](N(C)C)[C@H]2O)[C@@H](CC=O)C[C@@H](C)C(=O)/C=C/C2OC2C[C@@H](C)OC(=O)C[C@H]1OC(C)=O` (some centres not stated), the Potency is reported as “inactive”.
